The source made the active and inactive calls. Unless noted, how the calls were made is not given here.

These results are taken from PubChem BioAssay.

Assay [1] in a line: liver-stage malaria parasite load reduction – cell-based, known kinase inhibitor set, luminescence, hepatoma host viability (AID 624392).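 Further: infected cells incubated roughly two days before readout.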 Particulars: Plasmodium liver stage in hepatoma cells, luciferase luminescence, concentration not given here; liver cell % of control: measured here: host liver cell viability; parasite % of control: stronger effect = lower value.
Assay [2] can be described thus: altered dexamethasone sensitivity, NF-kB reporter, cell-based, luciferase, IL-1B stimulus (AID 624486).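 On percent of negative control (+Dex): 100% = mean signal of vehicle control wells on the plate.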 Particulars: IL-1B + dexamethasone, luminescence; percent of negative control (+Dex): actives lie on both sides, concentration not given here; z-score: measured here: IL-1B alone, no Dex.
Assay [3] is described as follows: C. elegans survival during P. aeruginosa infection – whole organism (AID 651566).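 Further: tested at 14 µM; sign flipped so higher z means a lower ratio.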 Particulars: C. elegans killed by P. aeruginosa, survival ratio.
A short description of assay [4]: pro-inflammatory signaling induction in mouse macrophages – cell-based, murine, luminescence (AID 652131). Particulars: murine macrophage pro-inflammatory reporter, stronger effect = higher value.
In assay [5] the target is Cellular tumor antigen p53 (Homo sapiens) (UniProt P04637). Briefly: GFP-p53 level modulators in HPV16+ cells – imaging, known kinase inhibitor set, EGFP/DsRed ratio (AID 1053116).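 Further: cells exposed to compounds for 24 h at 37 °C before reading.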 Particulars: GFP-p53 stability, stronger effect = higher value; EGFP object count: measured here: GFP-p53 positive objects count.
Cellular tumor antigen p53 (Homo sapiens), sequence (P04637 whole entry, looked up): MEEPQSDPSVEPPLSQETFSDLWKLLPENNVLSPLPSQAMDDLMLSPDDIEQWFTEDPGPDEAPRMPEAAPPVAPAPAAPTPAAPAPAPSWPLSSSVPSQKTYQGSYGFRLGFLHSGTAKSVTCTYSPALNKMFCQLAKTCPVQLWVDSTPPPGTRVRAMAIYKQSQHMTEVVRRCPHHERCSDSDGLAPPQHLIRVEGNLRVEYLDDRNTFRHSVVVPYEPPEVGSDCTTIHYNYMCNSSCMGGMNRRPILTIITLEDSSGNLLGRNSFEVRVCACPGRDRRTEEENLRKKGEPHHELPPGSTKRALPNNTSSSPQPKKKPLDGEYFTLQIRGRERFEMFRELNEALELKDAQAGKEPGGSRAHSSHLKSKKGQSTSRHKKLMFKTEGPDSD
Assay [6] can be described thus: inducers of IRF3 signaling, differentiated THP-1 – cell-based, PMA-stimulated THP-1, luminescence (AID 1053176). Particulars: PMA-differentiated THP-1, IRF3 reporter luminescence; stronger effect = higher value.
Assay [7] is described as follows: MELAS cybrid and Rieske KO viability enhancers – cell-based, MELAS cybrids, Rieske KO mouse fibroblasts, CellTiter-Glo, primary screen (AID 1508586;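 active means mean z-score across replicates of 1.96 or higher in either the MELAS or the Rieske mutant cell line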;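 further: z relative to plate mean and SD of compound and empty wells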). Particulars: low glucose. On the technique in general: Cellular ATP, detected with luciferase, serves as a proxy for viable cell number.
[8] abbreviates: MELAS cybrid survival, CellTiter-Glo 48 h, stronger effect = higher value.
Where [9] appears, read: Rieske KO mouse fibroblast survival, CellTiter-Glo 72 h.

With `COc1cccc(-n2ncc3c(N/N=C/c4ccc(C(=O)NCCN(C)C)cc4)ncnc32)c1`, the liver cell % of control in assay [1] is 77.1%. Besides, the parasite % of control in assay [1] was 68.4% (inactive). In assay [2], the percent of negative control (+Dex) is 104% (inactive). Moreover, the z-score was 0.67 in assay [2]; -0.295 (inactive) in assay [3]; 0.961 (inactive) in assay [4]; -0.557 (inactive) in assay [7] (setting [8]); 0.745 in assay [7] (setting [9]). The EGFP object count in assay [5] worked out at 7. Besides, the EGFP/DsRed ratio in assay [5] was 0.117 (inactive). In assay [6], the fraction signal was -0.0045 (inactive).

As for `O=C(Nc1n[nH]c2nc(-c3ccco3)c(Br)cc12)C1CC1`, in assay [1], the liver cell % of control amounted to 109%. For the same compound, the parasite % of control in assay [1] is 102% (inactive). The percent of negative control (+Dex) in assay [2] is 95% (inactive). Also, the z-score was 0.68 in assay [2]; -0.17 (inactive) in assay [3]; 0.441 (inactive) in assay [4]; -1.24 (inactive) in assay [7] (setting [8]); 0.037 in assay [7] (setting [9]). For the same compound, the EGFP object count in assay [5] was determined as 4. For the same compound, the EGFP/DsRed ratio in assay [5] was 0.447 (inactive). The fraction signal in assay [6] was -0.002 (inactive).

In assay [1], `COc1cc(C)c(NC(=O)CN(C)C)cc1Nc1nc(Nc2cccc(F)c2C(N)=O)c2cc[nH]c2n1` registered a liver cell % of control of 63%. Besides, the parasite % of control in assay [1] was 550% (inactive). In assay [2], the percent of negative control (+Dex) is 93% (inactive). Besides, the z-score in assay [2] is -0.195; in assay [3] it was -0.165 (inactive); in assay [4], 5.12 (inactive); in assay [7] (setting [8]) it was 1.87 (inactive); in assay [7] (setting [9]) it was -0.0279. Moreover, the EGFP object count in assay [5] amounted to 21. Further, the EGFP/DsRed ratio in assay [5] was 0.493 (inactive). In assay [6], the fraction signal was -0.0105 (inactive).

The compound `COc1ccc2cc(-c3c(-c4ccncc4)nc(-c4ccc(S(C)=O)cc4C)n3C)ccc2c1` (centres undefined) returned a liver cell % of control in assay [1] of 94.7%. Moreover, in assay [1], the parasite % of control was 66.8% (inactive). Moreover, the percent of negative control (+Dex) in assay [2] was 94% (inactive). Also, the z-score in assay [2] is 0.56; in assay [3] it was 0.7 (inactive); in assay [4], 0.465 (inactive); in assay [7] (setting [8]), 0.0666 (inactive); in assay [7] (setting [9]), -0.0858. Moreover, the EGFP object count in assay [5] amounted to 2.5. The EGFP/DsRed ratio in assay [5] is 0.206 (inactive). Besides, the fraction signal in assay [6] is -0.007 (inactive).

In assay [1], `O=C1Nc2ccc(I)cc2/C1=C\c1cc(Br)c(O)c(Br)c1` returned a liver cell % of control of 86.2%. Moreover, the parasite % of control in assay [1] is 77.5% (inactive). Besides, the percent of negative control (+Dex) in assay [2] was 92% (inactive). Also, the z-score in assay [2] was -0.355; in assay [3], 1.3 (inactive); in assay [4], 0.587 (inactive); in assay [7] (setting [8]), 0.405 (inactive); in assay [7] (setting [9]), -0.253. For the same compound, the EGFP object count in assay [5] was 1. Also, the EGFP/DsRed ratio in assay [5] was 0.0402 (inactive). In addition, the fraction signal in assay [6] was -0.0105 (inactive).

Turning to `CCn1c(-c2nonc2N)nc2cncc(C(=O)N3CC[C@H](N)C3)c21`, in assay [1], the liver cell % of control came to 108%. Also, in assay [1], the parasite % of control was 146% (inactive). In addition, the percent of negative control (+Dex) in assay [2] is 76.5% (inactive). The z-score is -2.08 in assay [2]; -0.435 (inactive) in assay [3]; 1.55 (inactive) in assay [4]; -0.752 (inactive) in assay [7] (setting [8]); -0.175 in assay [7] (setting [9]). The EGFP object count in assay [5] was determined as 4. For the same compound, in assay [5], the EGFP/DsRed ratio is 0.0807 (inactive). In addition, the fraction signal in assay [6] is -0.0035 (inactive).

`COC1CCC2NC3C4NC5CCC(OC)CC5C4C4C(=O)NC(=O)C4C3C2C1` (centres undefined) displayed a liver cell % of control in assay [1] of 93.4%. The parasite % of control in assay [1] was 178% (inactive). For the same compound, the percent of negative control (+Dex) in assay [2] was 106% (inactive). Moreover, the z-score in assay [2] is 1.79; in assay [3], 0.155 (inactive); in assay [4] it was -0.67 (inactive); in assay [7] (setting [8]), -0.302 (inactive); in assay [7] (setting [9]) it was 0.67. The EGFP object count in assay [5] was 3. The EGFP/DsRed ratio in assay [5] is 0.0486 (inactive). For the same compound, in assay [6], the fraction signal is -0.005 (inactive).

`Cc1cccc2c(N=Nc3ccc(S(N)(=O)=O)cc3)c(O)[nH]c12` had a liver cell % of control in assay [1] of 89.8%. Besides, the parasite % of control in assay [1] was 131% (inactive). Besides, the percent of negative control (+Dex) in assay [2] is 111% (inactive). In addition, the z-score in assay [2] was 1.54; in assay [3], -0.125 (inactive); in assay [4], -0.036 (inactive); in assay [7] (setting [8]) it was 0.912 (inactive); in assay [7] (setting [9]) it was -0.47. For the same compound, the EGFP object count in assay [5] came to 3.5. Also, the EGFP/DsRed ratio in assay [5] is 0.095 (inactive). In assay [6], the fraction signal was -0.0075 (inactive).

`O=C1NC(=O)C(c2cccc(Cl)c2)=C1Nc1ccc(O)c(Cl)c1` came in with a liver cell % of control in assay [1] of 112%. In addition, the parasite % of control in assay [1] is 102% (inactive). Also, the percent of negative control (+Dex) in assay [2] is 93% (inactive). Also, the z-score is 0.42 in assay [2]; -0.775 (inactive) in assay [3]; 0.127 (inactive) in assay [4]; -1.05 (inactive) in assay [7] (setting [8]); -0.373 in assay [7] (setting [9]). For the same compound, the EGFP object count in assay [5] was 5. Moreover, the EGFP/DsRed ratio in assay [5] is 0.0621 (inactive). For the same compound, the fraction signal in assay [6] was -0.0075 (inactive).

As to `COc1cc(Nc2nccc(-c3cnn4ncccc34)n2)cc(OC)c1`, in assay [1], the liver cell % of control was determined as 132%. For the same compound, in assay [1], the parasite % of control was 14.2% (inactive). Also, in assay [2], the percent of negative control (+Dex) was 29% (active). The z-score in assay [2] is -7.79; in assay [3], 0.5 (inactive); in assay [4], -1.96 (inactive); in assay [7] (setting [8]) it was 1.1 (inactive); in assay [7] (setting [9]) it was 0.69. Besides, in assay [5], the EGFP object count came to 2.5. Also, the EGFP/DsRed ratio in assay [5] is 0.0482 (inactive). In addition, the fraction signal in assay [6] was -0.004 (inactive).

For `CCCN(CCS(C)(=O)=O)Cc1ccc(-c2ccc3ncnc(Nc4ccc(OCc5cccc(F)c5)c(Cl)c4)c3c2)o1`, the liver cell % of control in assay [1] was 100%. Further, in assay [1], the parasite % of control is 108% (inactive). Further, in assay [2], the percent of negative control (+Dex) is 74.5% (inactive). The z-score in assay [2] was -1.22; in assay [3] it was 1.21 (inactive); in assay [4], 1.79 (inactive); in assay [7] (setting [8]), -0.517 (inactive); in assay [7] (setting [9]), -0.151. The EGFP object count in assay [5] stood at 4.5. Moreover, the EGFP/DsRed ratio in assay [5] was 0.083 (inactive). In assay [6], the fraction signal is -0.0115 (inactive).

`Fc1ccc(-c2cc(C3CNNC3c3ccccn3)ccn2)cc1` (centres undefined) gave a liver cell % of control in assay [1] of 162%. For the same compound, in assay [1], the parasite % of control was 60.9% (inactive). The percent of negative control (+Dex) in assay [2] is 81% (inactive). Also, the z-score is -1.07 in assay [2]; 0 (inactive) in assay [3]; -0.015 (inactive) in assay [4]; 0.213 (inactive) in assay [7] (setting [8]); -0.249 in assay [7] (setting [9]). Also, the EGFP object count in assay [5] amounted to 3. For the same compound, in assay [5], the EGFP/DsRed ratio is 0.0511 (inactive). Further, the fraction signal in assay [6] was -0.0065 (inactive).

In assay [1], `CCCN1CCC(Oc2cc(Nc3nc(Nc4cccc(F)c4C(N)=O)c4cc[nH]c4n3)c(OC)cc2Cl)CC1` displayed a liver cell % of control of 60.5%. Also, in assay [1], the parasite % of control is 168% (inactive). For the same compound, in assay [2], the percent of negative control (+Dex) was 77.5% (inactive). Moreover, the z-score in assay [2] was -0.445; in assay [3], 0.48 (inactive); in assay [4] it was -0.663 (inactive); in assay [7] (setting [8]) it was 0.312 (inactive); in assay [7] (setting [9]) it was 0.375. In addition, the EGFP object count in assay [5] was determined as 67.5. Moreover, the EGFP/DsRed ratio in assay [5] is 0.575 (active). The fraction signal in assay [6] is 0.0095 (inactive).

For `COC(=O)c1cncc(/C=C/c2c(C)cc(O)cc2C)c1`, the liver cell % of control in assay [1] was 108%. The parasite % of control in assay [1] was 131% (inactive). Moreover, in assay [2], the percent of negative control (+Dex) is 108% (inactive). Moreover, the z-score is 1.96 in assay [2]; 0.295 (inactive) in assay [3]; -0.608 (inactive) in assay [4]; 0.159 (inactive) in assay [7] (setting [8]); 0.14 in assay [7] (setting [9]). Also, the EGFP object count in assay [5] was determined as 4.5. The EGFP/DsRed ratio in assay [5] is 0.286 (inactive). Besides, the fraction signal in assay [6] was -0.0065 (inactive).
